Measured values published in PubChem BioAssay AID588664 (The Scripps Research Institute Molecular Screening Center, 2011).
The whole screen tested about 360,000 compounds, of which about 1,400 (0.39%) were called active. Rule as the data show it: active = inhibition above about 5% (passing the limit was not always enough); inactive = the rest. For the sample, actives were picked, then their nearest neighbours and some compounds at random.

The compounds below were run against Tyrosine-protein kinase ABL1 (Homo sapiens) + Ras and Rab interactor 1 (Homo sapiens) (UniProt P00519+Q13671) (assay: inhibitors of Rin1-Abl protein binding, primary screen, biochemical, TR-FRET (AID 588664)). Settings: at 7.35 µM, stronger effect = higher value.
Sequence of Tyrosine-protein kinase ABL1 (Homo sapiens) + Ras and Rab interactor 1 (Homo sapiens) (P00519 whole entry, looked up): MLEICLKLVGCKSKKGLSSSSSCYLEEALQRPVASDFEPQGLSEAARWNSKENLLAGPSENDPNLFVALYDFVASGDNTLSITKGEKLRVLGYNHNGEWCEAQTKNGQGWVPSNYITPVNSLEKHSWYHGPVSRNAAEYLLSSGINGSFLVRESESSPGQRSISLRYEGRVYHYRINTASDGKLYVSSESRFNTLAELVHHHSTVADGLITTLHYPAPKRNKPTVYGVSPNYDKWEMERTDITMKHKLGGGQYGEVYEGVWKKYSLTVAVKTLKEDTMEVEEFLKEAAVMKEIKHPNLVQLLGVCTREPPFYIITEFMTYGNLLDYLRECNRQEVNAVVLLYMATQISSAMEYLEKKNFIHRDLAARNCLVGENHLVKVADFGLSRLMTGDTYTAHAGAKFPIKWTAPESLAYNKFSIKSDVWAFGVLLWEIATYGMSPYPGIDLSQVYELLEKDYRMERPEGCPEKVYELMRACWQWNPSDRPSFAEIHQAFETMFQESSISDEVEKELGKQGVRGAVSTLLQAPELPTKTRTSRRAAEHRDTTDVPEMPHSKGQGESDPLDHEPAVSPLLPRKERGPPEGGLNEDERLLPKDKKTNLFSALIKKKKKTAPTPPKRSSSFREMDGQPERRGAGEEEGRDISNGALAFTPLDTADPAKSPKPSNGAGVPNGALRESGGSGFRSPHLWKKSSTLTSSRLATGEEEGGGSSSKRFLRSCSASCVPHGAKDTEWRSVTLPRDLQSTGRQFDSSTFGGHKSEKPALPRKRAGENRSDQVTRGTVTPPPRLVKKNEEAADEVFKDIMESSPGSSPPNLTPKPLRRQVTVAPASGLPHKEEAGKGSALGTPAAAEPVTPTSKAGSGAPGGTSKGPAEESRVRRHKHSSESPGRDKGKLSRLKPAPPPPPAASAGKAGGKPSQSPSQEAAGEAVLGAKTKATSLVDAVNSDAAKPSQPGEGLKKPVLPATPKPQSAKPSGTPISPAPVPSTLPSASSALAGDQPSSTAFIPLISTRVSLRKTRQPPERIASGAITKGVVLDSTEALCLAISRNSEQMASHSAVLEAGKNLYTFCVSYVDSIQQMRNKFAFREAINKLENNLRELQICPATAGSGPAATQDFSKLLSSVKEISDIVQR
Sequence of Tyrosine-protein kinase ABL1 (Homo sapiens) + Ras and Rab interactor 1 (Homo sapiens) (Q13671 whole entry, looked up): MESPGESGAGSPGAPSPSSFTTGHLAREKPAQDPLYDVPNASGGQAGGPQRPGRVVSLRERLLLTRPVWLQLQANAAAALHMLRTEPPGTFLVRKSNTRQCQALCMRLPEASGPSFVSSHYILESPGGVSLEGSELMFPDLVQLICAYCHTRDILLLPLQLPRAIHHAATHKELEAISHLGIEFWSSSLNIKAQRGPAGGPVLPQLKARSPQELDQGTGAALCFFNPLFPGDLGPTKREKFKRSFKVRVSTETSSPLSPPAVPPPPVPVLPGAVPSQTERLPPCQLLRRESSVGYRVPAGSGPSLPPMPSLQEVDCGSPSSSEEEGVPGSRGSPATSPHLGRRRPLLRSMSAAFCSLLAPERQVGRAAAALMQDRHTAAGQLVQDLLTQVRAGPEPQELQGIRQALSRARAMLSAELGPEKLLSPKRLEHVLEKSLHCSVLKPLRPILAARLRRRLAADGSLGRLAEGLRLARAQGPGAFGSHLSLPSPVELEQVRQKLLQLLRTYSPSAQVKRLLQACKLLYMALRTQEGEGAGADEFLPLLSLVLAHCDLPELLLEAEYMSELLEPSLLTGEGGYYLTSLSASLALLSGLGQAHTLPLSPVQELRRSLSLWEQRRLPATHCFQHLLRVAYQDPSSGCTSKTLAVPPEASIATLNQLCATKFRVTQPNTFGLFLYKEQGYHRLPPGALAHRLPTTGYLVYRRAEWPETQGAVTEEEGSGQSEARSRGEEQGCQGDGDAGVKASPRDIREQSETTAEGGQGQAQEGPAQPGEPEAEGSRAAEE

inhibition, inactive:
COc1ccc(NC(=O)CSCc2ccc([N+](=O)[O-])cc2)cc1OC 0.28%
COC(=O)C1=C(N)Oc2c(oc(CO)cc2=O)C1c1c(F)cccc1Cl (stereo not drawn) 1.15%
Cc1cccc(C)c1NC(=O)CSc1nc2c([nH]1)c(=O)n(C)c(=O)n2C 0.29%
C/C=C/C(=O)Nc1nnc(C(C)C)s1 -0.75%
C#CCN(N(C)c1ncc(C(F)(F)F)cc1Cl)S(=O)(=O)c1ccc2ccccc2c1 0.28%
CCc1ccc(CNC(=O)C2CCN(c3nnc(C)c4c(C)n(-c5ccc(C)cc5)nc34)CC2)cc1 -2.17%
Cc1cc(C)n(CCNCc2c(C(=O)N3C[C@@H](C)O[C@@H](C)C3)nc3ccc(Cl)cn23)n1 5.28%
COc1ccc(C(CNC(=O)c2cc3c(s2)CCCC3)N2CCOCC2)cc1 (stereo not drawn) -1.94%
COc1cccc2c(O)cc(=O)n(C)c12 -0.91%
COc1ccc(OCCn2ccnc2C)cc1 1.4%
Cc1ccc(C)c(NS(=O)(=O)c2ccc(OCC(=O)NCc3cccnc3)cc2)c1 2.47%
O=C(O)c1cccc2c1C(=O)N(C1CCCC1)C2 -1.46%
N#C/C(=C\N1CCOCC1)S(=O)(=O)c1ccc(Cl)cc1 0.04%
CC1(C(=O)Nc2cccc3c2CCCC3)CCN1C(=O)C1(c2ccccc2)CC1 (stereo not drawn) 1.83%
NC(=O)C1CCN(C(=O)c2cn(-c3ccccc3)nc2-c2cccnc2)CC1 2.02%
CC(=O)Nc1ccc(NC(=O)CN2C(=O)COc3ccc(S(=O)(=O)N4CCCCC4)cc32)cc1 2.56%
O=C(NC(c1ccc(-c2ccccc2)cc1)c1cnccn1)C1CCN(CCOc2ccc(Cl)cc2Cl)CC1 (stereo not drawn) -3.71%
CN(C)S(=O)(=O)c1ccc(N2CCCC2)c(C(=O)Nc2cccc(F)c2)c1 7.03%
CCCn1c(N)c(C(=O)CSc2nnc(Cc3cccs3)n2C2CC2)c(=O)[nH]c1=O 2.22%
O=C(NCCc1ccc(C(F)(F)F)cc1)c1ccc2c(c1)OCO2 -1%
CC(C)CNC(=O)CC(c1ccccc1)c1c(O)ccc2ccccc12 (stereo not drawn) -0.65%
O=C(Oc1c(-c2ccco2)oc2ccccc2c1=O)c1cccnc1 0.23%
CCCOc1ccc(C2C(C(=O)c3ccc(C)o3)=C(O)C(=O)N2CCCn2ccnc2)cc1 (stereo not drawn) -89.7%
Cc1ccc(CN2CCN(Cc3ccccc3-c3ccco3)CC2CCO)o1 (stereo not drawn) -0.29%
O=C(C1CCCN(S(=O)(=O)c2ccc([N+](=O)[O-])cc2)C1)N1CCCCC1 (stereo not drawn) 1.73%
Cc1cccc(C)c1NC(=O)CN1CCN(c2ccc(F)cc2)CC1 2.38%
C#CCOCCOCCOCCNc1nc(N2CCN(C(=O)[C@H](CCCCN)n3cc([C@@H](N)C(C)CC)nn3)CC2)nc(N2CCN(C(=O)[C@H](Cc3ccc(O)cc3)n3cc([C@@H](N)C(C)CC)nn3)CC2)n1 (stereo partly drawn) 5.61%
CC(OC(=O)c1ccc(NC(=O)CC#N)cc1)C(=O)Nc1ccc(S(=O)(=O)N2CCCC2)cc1 (stereo not drawn) 2.43%
CN1CCN(C(CNS(=O)(=O)c2cccs2)c2cccnc2)CC1 (stereo not drawn) 1.76%
COC(=O)c1ccccc1NC(=O)CSc1ccccn1 -0.76%
COc1ccc(Cl)cc1-n1c(=S)sc2c(=O)n(-c3ccc(F)cc3)c(SCC(=O)O)nc21 3.75%
Cn1cc(CN2CCCC(CO)C2)c(-c2ccc(Oc3ccccc3)cc2)n1 (stereo not drawn) 1.99%
COc1ccc(CCC(=O)Nc2ccc(Cl)c(S(=O)(=O)N3CCOCC3)c2)cc1OC 0.12%
Cc1nn(C)c(Cl)c1CN1CCC(Oc2ccc(C(=O)N3CCCC3)cc2)CC1 -0.88%
CSc1ccc(/C=C/C(=O)NC23CC4CC(CC(C4)C2)C3)cc1 -0.46%

inhibition, active:
O=C(Nc1ccc(S(=O)(=O)Nc2ncccn2)cc1)c1cncc(Br)c1 11.3%
NS(=O)(=O)c1ccc(CCNC(=O)Nc2ccc(Cl)cc2)cc1 7.48%
Cc1ccccc1CN1C[C@@H]2C[C@@H](c3ccc4nsnc4c3)N3CCC[C@@]23C1=O 8.18%
O=C(Nc1ccc(OC(F)(F)F)cc1)c1ccc2c(c1)no[n+]2[O-] 6.4%
Cc1cccc(N(C)C(=O)CN2C(=O)COc3ccc(S(=O)(=O)N4CCCCCC4)cc32)c1 9.47%
O=C(CSCc1ccc([N+](=O)[O-])cc1)Nc1cccc(C(=O)Nc2ccccc2C(=O)O)c1 11.8%
OC[C@@H]1CN(Cc2ccc(Cl)cc2)C[C@H](n2cnc3c(NCc4ccncc4)ncnc32)O1 7.27%
Oc1c(CN2CCN(c3ccc(F)cc3)CC2)cc(Cl)c2cccnc12 5.47%
